Platelet DG rel – platelet dense granule release activity | 0.22% of 300,000 active | human platelet-rich plasma, SFLLRN dense granule ATP release, luminescence | inhibition, %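 (compounds screened at 7.5 µM in platelet-rich plasma)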 | AID 1663;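 active = mean replicate score, as percent of positive control, at or above 50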
HSF-1 act – increases HSF-1 driven luciferase reporter signal | NIH3T3-HGL HSF-1 luciferase reporter, MG132, 8 h; 100% = twice DMSO control signal | activation, % at 9 µM | 1.7% of 300,000 active | AID 504408;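 active = mean replicate activation of at least 50% with a set share of replicates each reaching 50%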;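 also: 0% = median of the neutral control wells and 100% = twice that signal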
HSF1 inh – HSF1 inhibition | NIH3T3-HGL HSE-luciferase, MG132-induced, luminescence 8 h; active compounds read low | activity change, negative = inhibition, % at 7.5 µM (by protocol) | 0.77% of 300,000 active;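 active = more than half of replicate wells show activity change below -50%, luminescence cut by over half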;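 also: luciferase reports HSF-1 transcriptional activity via heat shock element; 0% = median of DMSO wells and -100% = zero luminescence signal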
HSP90 refold inh – inhibitors of HSP90 luciferase refolding in rabbit reticulocyte lysate; luciferase refolding luminescence, 3 h; 0.91% of 290,000 active; inhibition, % at 5.6 µM; AID 1789;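 active = inhibition above the screen-wide mean plus 3 SD, computed separately per campaign, cut at about 16% in these data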;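 also: 0% = DMSO wells and 100% = 60 µM geldanamycin wells; inhibitors lower the luminescence because luciferase stays unfolded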
dFosB act – mouse delta FosB homodimer activation | purified delta FosB, TAMRA-CDK5 oligo fluorescence polarization; percent of positive-control signal above neutral wells | AID 493131 | 0.99% of 340,000 active | activation, % at 25 µM;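 active = mean activation above about 17%, with every replicate also reaching it, limit read from the data, passing the limit was not always enough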
Target sequence (P13346 whole entry, looked up): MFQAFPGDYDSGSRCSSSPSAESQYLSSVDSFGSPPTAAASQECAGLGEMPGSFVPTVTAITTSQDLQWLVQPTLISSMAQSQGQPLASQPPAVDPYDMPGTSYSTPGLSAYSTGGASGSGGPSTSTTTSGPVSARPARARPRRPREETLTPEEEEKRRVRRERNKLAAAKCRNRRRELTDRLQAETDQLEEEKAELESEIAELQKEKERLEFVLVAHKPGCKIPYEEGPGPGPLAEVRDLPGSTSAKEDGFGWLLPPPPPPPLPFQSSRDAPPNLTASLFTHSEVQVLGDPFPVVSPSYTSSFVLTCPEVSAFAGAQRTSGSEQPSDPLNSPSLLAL
MPTP block – blocks calcium-induced mitochondrial swelling; isolated mouse mitochondria, Ca2+ swelling absorbance, 30 min; inhibition, % at 10 µM; 1.4% of 360,000 active; AID 602449;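 active = inhibition of 50% or more, scaled per plate between neutral and stimulator controls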;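 also: 0% = DMSO wells given calcium and 100% = 1 mM EGTA wells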
HSP90 inh confirm – confirmation of HSP90 inhibitors; shares compounds with HSP90 refold inh; rabbit reticulocyte lysate, luciferase refolding luminescence, 3 h; inhibition, % at 5.9 µM; 64% of 2,300 active; in the data active = inhibition above about 18%;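 also: 0% = vehicle wells and 100% = reference inhibitor wells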
FLuc counter – counter-screen for HSP90 inhibitors: inhibitors of firefly luciferase; shares compounds with HSP90 refold inh; purified native firefly luciferase, luminescence; inhibition, % at 5.9 µM; 48% of 2,300 active;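 active = inhibition above the mean inhibition of all tested sample wells plus 3 SD, cut at about 10% in these data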;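 also: 0% = DMSO with luciferase and 100% = wells lacking luciferase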
* = called active by the depositor; ? = inconclusive; · = no result given. This is a sample that favours compounds with a hit; in the whole collection about 4.9% have one here.

SMILES	Platelet DG rel	HSF-1 act	HSF1 inh	HSP90 refold inh	dFosB act	MPTP block	HSP90 inh confirm	FLuc counter
Cc1cc(N=Nc2ccc(C)c(N=Nc3cc(C)c(N)cc3N)c2)c(N)cc1N	40.9	-19.4	-15.8	16.5*	15.5	3.7	33.4*	51.1*
Cc1ccccc1NC(=S)Nc1cccc2cnccc12	0.2	25.5	11.8	73.3*	-1.6	3.2	-2.8	-6.8
CCOC(=O)c1cc(-c2ccccc2)nc2c(O)cccc12	·	9.0	9.0	·	-2.6	1.6	·	·
CCCc1nc2c(C)cc(Br)cn2c1Cc1ccc(C)cc1	·	·	·	·	·	1.7	·	·
CCOCCCNC(=O)c1ccc(NC(=O)C2CCCO2)cc1 (configuration not stated)	-9.4	-0.5	4.2	29.9*	-5.8	2.1	2.7	-0.5
Cc1cc(C(=O)Nc2cccc(C(=O)O)c2)oc1C	13.2	-58.7	-52.9*	86.1*	-4.2	-2.6	91.8*	79.2*
COc1ccc(S(=O)(=O)N2CCN(C(=O)c3cc(-c4ccc(C)cc4)n[nH]3)CC2)cc1	0.9	18.0	4.9	-4.2	0.0	0.2	·	·
CC(C)c1ccc(NC2CCCN(C(=O)c3cnsn3)C2)cc1 (configuration not stated)	2.7	27.7	-0.8	-0.3	-2.8	0.5	·	·
CCCS(=O)(=O)c1cscc1NC(=O)c1c(-c2c(F)cccc2Cl)noc1C	-1.1	11.5	-8.6	3.9	-1.4	2.5	·	·
COc1ccc(NC(=S)NCCC(c2ccccc2)c2ccccc2)c(OC)c1	-0.8	1.1	6.7	5.7	-5.3	0.3	·	·
CCN1C=CC(=C2C(=O)c3ccccc3C2=O)C=C1	52.7*	-78.8	-75.7*	85.9*	-4.5	0.0	92.8*	86.6*
O=C(O)CCN1CCc2ccccc2C1c1ccncc1 (configuration not stated)	21.8	-0.3	11.1	3.0	-4.9	1.4	·	·
COc1ccc(-n2c(COc3cccc4ccccc34)nnc2SC(C)C(=O)O)cc1 (configuration not stated)	-5.7	4.9	4.0	1.0	-4.1	-2.0	·	·
COC(=O)c1sc(NC(=S)NC(=O)c2cccc(C)c2)nc1C	-3.2	-5.9	-11.0	22.3*	-1.7	6.4	2.0	-13.4
Cc1cc(C2=NNC(=NC3CC3)SC2)c(C)n1-c1ccccc1F	24.4	-68.2	-67.8*	36.0*	4.3	12.6	85.2*	76.0*
COCCNC(=O)C1(C)CCCN(CCOc2ccc(Cl)cc2)C1 (configuration not stated)	·	·	·	·	·	0.2	·	·
Cc1ccc(C(=O)/C=C/Nc2ccccc2C(N)=O)cc1	31.8	41.8	20.5	5.5	-5.8	-1.1	·	·
O=C(O)c1cc(N/N=C/c2ccncc2)ccc1Cl	5.7	-1.1	-1.0	24.9*	-0.6	1.8	61.7*	10.4*
COc1cccc(Nc2nc(-c3sc(NC(=O)c4ccccc4)nc3C)cs2)c1	1.8	7.5	8.8	44.9*	3.4	-0.2	12.4	-23.5
CC(=O)Oc1ccccc1C(=O)OCCN=C1NS(=O)(=O)c2ccccc21	-7.0	-7.7	-3.2	1.7	-5.3	-0.4	·	·
O=C(COc1ccc(Br)cc1Cl)NC(=S)Nc1ccccn1	-0.3	-48.8	-39.9	32.2*	7.2	2.2	38.1*	32.5*
Oc1cccc(-c2nc3ccccc3s2)c1	12.5	38.2	26.1	23.8*	-39.0	3.6	49.9*	34.1*
O=c1oc(Cc2ccccc2)nc2ccccc12	-2.0	15.0	4.7	-2.7	-0.7	0.3	·	·
CC(=O)Nc1cccc(-c2csc(Nc3ccccn3)n2)c1	-3.2	1.4	-5.3	19.0*	-5.2	0.5	8.8	-10.2
COc1ccc2nc(/C=N/NC(=O)[C@@H]3CCCN3C(=O)OC(C)(C)C)ccc2c1	0.8	-12.6	-3.9	40.6*	-4.2	5.1	25.7*	-1.3
SMILES	Platelet DG rel	HSF-1 act	HSF1 inh	HSP90 refold inh	dFosB act	MPTP block	HSP90 inh confirm	FLuc counter
COc1cc(CCC(C)=O)ccc1OC(=O)c1c(F)cccc1Cl	3.0	?	21.2	-3.1	-0.6	1.9	·	·
CC1(C)Oc2ccc(NC(=O)C3COc4ccccc4O3)cc2O1 (configuration not stated)	7.4	-25.1	-10.6	27.0*	-1.7	-0.9	49.3*	43.8*
CC(=O)Nc1ccc(S(=O)(=O)NNC(=S)NCc2ccco2)cc1	10.2	-0.2	-4.1	-2.9	-7.6	-0.1	·	·
N#CCCN(C(=O)COC(=O)CCc1nc2ccccc2c(=O)[nH]1)c1ccc(F)cc1	·	·	·	·	-12.6	0.4	·	·
O=C(O)c1cc(N/N=C/c2cccnc2)ccc1Cl	2.2	1.5	-4.8	29.9*	3.1	1.0	38.7*	-3.8
CCn1cc([N+](=O)[O-])c(C(=O)Nc2ccc(Cn3nc(C)cc3C)cc2)n1	3.9	-4.7	4.0	-0.8	-6.9	0.6	·	·
CCOc1cccc(C(=O)Nc2ccc3ccccc3c2)c1	-2.0	15.9	4.3	19.2*	-5.1	-0.7	47.0*	37.3*
c1ccc(OCCSc2nnc3sc4ccccc4n23)cc1	2.6	-4.0	10.6	45.5*	-9.7	-0.8	76.2*	73.9*
CC1(C)C(C=C(Cl)Cl)C1C(=O)N(Cc1cccc(Cl)c1)C1CCS(=O)(=O)C1 (configuration not stated)	-3.4	26.9	16.4	16.9*	-9.6	2.5	1.1	-10.3
O=C(/C=C/c1ccc2c(c1)OCO2)Nc1nc2ccccc2s1	2.8	-17.8	6.8	24.9*	19.2*	3.9	62.4*	19.6*
CCCN1C=CC(=C2C(=O)c3ccccc3C2=O)C=C1	63.8*	-84.7	-83.3*	91.7*	1.7	-1.5	96.0*	91.2*
CSc1ccc(/C=N/Nc2ccc(Cl)c(C(=O)O)c2)cc1	5.7	27.3	-1.9	33.1*	-6.9	-2.8	79.9*	54.3*
Cn1nc(C(=O)NCc2ccc(F)cc2)c2c1-c1ccccc1S(=O)(=O)C2	-0.3	20.3	10.1	-1.9	-2.0	-1.3	·	·
CC(OC(=O)Cc1coc2ccc3ccccc3c12)C(=O)NC(N)=O (configuration not stated)	3.1	32.6	9.5	5.2	-10.0	2.5	·	·
COc1ccc(NC(=O)Nc2ccc(F)cc2F)c(C)c1	1.4	16.1	8.1	2.3	0.2	3.2	·	·
COCCN(C(=O)CSc1nnc(-c2ccccc2F)n1N)c1c(N)n(Cc2ccccc2)c(=O)[nH]c1=O	-15.2	-17.0	-5.2	3.3	-3.3	2.3	·	·
S=C(Nc1ccc2nccnc2c1)N1CCOCC1	3.4	19.8	5.1	0.7	3.1	-1.3	·	·
O=C(Nc1nc2cc3c(cc2s1)OCCO3)c1ccco1	14.6	-61.4	-54.9*	78.4*	2.0	-0.3	91.1*	88.9*
COc1ccc(-c2cc(C(=O)Nc3ccc(Br)cc3)no2)cc1	-0.9	5.6	-2.4	2.7	-0.7	-0.6	·	·

Source: PubChem (several laboratories)
